Test results reported in PubChem BioAssay AID1671202 (University of Kansas High Throughput Screening Laboratory, 2021).
Hit rate of the full screen: of about 190,000 compounds, about 6,900 (3.6%) were called active. This is one part of a sample in which actives are shown more often than they occur. Values without a mark were called inactive. No stated cut-off is given here; in the data, active means inhibition above about 50%; inactive means the rest.

target: Huntingtin (Homo sapiens) (UniProt P42858); assay: mutant huntingtin-calmodulin interaction inhibitors – biochemical, AlphaScreen, primary screen (AID 1671202); conditions: AlphaScreen His-mHTT/GST-CaM binding, luminescence; at 15 µM, hits give high values;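 further: 0% = both proteins with DMSO and 100% = one protein alone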
Sequence (P42858 whole entry, looked up, stated change not applied): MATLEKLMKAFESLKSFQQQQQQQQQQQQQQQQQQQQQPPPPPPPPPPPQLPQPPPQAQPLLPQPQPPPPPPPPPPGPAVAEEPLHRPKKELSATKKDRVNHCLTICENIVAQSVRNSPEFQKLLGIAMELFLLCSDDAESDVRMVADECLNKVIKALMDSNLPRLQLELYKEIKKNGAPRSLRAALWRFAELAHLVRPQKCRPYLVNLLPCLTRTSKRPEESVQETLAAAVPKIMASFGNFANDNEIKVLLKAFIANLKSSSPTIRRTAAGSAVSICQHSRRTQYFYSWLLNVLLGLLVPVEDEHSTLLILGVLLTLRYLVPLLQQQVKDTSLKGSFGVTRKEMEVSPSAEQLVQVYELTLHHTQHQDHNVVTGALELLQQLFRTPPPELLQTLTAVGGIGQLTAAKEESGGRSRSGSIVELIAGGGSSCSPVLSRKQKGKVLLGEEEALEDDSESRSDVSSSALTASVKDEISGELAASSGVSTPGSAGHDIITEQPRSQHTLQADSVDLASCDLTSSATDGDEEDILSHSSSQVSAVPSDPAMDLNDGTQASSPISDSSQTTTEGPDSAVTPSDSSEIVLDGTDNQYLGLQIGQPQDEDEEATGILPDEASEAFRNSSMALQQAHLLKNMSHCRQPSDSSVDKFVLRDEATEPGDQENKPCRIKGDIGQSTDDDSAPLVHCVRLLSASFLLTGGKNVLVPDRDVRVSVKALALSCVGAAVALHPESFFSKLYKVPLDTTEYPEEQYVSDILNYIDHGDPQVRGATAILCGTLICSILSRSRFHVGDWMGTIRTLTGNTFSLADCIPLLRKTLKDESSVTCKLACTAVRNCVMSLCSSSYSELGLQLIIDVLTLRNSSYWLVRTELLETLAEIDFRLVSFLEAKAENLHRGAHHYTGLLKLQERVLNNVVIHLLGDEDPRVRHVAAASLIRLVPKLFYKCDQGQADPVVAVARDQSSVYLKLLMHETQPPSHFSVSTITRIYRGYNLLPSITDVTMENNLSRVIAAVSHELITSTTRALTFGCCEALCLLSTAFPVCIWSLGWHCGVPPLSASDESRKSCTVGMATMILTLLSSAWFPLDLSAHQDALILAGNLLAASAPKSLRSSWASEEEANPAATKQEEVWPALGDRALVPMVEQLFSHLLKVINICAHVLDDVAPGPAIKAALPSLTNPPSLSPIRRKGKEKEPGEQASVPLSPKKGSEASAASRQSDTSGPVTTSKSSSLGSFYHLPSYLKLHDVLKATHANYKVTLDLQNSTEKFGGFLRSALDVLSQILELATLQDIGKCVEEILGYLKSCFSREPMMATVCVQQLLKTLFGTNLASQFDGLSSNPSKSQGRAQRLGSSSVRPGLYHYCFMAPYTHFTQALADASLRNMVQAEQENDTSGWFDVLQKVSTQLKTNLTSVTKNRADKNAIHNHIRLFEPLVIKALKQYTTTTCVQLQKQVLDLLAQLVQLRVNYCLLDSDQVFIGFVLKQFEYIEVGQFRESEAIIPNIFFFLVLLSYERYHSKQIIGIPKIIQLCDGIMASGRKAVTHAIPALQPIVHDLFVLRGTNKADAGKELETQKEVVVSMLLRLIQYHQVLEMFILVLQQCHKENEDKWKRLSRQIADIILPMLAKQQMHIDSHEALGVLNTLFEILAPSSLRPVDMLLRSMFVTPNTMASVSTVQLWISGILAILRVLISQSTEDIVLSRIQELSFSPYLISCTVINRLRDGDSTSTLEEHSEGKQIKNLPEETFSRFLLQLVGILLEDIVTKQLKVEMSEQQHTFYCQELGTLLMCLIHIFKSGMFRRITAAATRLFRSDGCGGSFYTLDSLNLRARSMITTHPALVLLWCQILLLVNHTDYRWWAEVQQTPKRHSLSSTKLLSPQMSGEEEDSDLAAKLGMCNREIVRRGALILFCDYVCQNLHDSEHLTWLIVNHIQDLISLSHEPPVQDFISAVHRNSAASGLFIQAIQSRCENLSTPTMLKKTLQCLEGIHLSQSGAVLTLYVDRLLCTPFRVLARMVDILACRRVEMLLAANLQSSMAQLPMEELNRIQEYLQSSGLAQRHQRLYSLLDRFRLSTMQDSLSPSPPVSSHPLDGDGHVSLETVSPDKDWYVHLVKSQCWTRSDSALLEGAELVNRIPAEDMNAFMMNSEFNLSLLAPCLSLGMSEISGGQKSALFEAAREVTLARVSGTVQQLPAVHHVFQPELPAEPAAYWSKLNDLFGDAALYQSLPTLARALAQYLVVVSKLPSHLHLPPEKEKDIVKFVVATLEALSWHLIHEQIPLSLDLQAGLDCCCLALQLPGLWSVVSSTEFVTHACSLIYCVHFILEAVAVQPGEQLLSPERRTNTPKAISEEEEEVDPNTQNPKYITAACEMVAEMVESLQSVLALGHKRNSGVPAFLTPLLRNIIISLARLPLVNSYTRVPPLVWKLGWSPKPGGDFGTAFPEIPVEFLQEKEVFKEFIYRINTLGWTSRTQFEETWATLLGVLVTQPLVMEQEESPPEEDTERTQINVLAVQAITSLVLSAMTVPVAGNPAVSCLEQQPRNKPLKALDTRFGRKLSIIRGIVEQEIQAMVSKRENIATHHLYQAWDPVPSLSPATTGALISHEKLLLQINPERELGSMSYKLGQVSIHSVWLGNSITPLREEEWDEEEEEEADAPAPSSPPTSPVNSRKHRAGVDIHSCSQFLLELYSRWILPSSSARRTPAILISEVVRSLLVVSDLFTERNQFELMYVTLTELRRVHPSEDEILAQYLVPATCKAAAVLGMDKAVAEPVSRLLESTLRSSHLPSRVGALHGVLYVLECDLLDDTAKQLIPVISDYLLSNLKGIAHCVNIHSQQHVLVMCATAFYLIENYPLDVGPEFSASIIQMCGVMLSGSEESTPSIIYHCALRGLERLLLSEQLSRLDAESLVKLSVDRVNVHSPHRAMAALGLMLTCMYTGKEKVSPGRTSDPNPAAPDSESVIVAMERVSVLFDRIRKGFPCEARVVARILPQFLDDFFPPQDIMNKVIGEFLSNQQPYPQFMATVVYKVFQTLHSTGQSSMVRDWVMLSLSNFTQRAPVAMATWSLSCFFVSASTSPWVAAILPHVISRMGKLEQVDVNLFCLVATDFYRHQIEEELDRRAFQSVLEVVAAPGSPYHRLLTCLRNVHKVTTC

Row | SMILES | inhibition
1 | CC(=O)Nc1c(C)ccc(S(=O)(=O)N2CCCCC2)c1C | 2.7%
2 | O=[N+]([O-])c1ccc(N2CCN(S(=O)(=O)c3ccc(Br)s3)CC2)cc1 | 7%
3 | COc1cc(OC)c2c(c1C(CCN1CCCCC1)c1ccc(N(C)C)cc1)OC(=O)CC2c1ccc(N(C)C)cc1 (stereo unspecified) | 76.8% (active)
4 | COc1ccc(-n2ncc3c(N4CCc5ccccc54)ncnc32)cc1 | 11%
5 | O=C(O)c1ccccc1-c1ccccc1C(=O)Nc1cccc2cccnc12 | 8.7%
6 | Cc1cccc(-c2cc(C3CCN(S(=O)(=O)c4cccc(C#N)c4)CC3)[nH]n2)c1 | 7.83%
7 | CC(=O)c1ccc(NC(=O)CSc2ncc(-c3ccc(C)c(C)c3)o2)cc1 | 2.5%
8 | O=C1CCN(Cc2ccc([N+](=O)[O-])cc2)CCN1[C@H](CO)Cc1ccccc1 | 6.4%
9 | CCOc1cccc(-c2cc(C(=O)NCCN3CCOCC3)c3ccccc3n2)c1 | 11.4%
10 | Cc1ccc(C2CC(c3cccc(F)c3)=NN2C(=O)CN2CCOCC2)cc1 (stereo unspecified) | 67.8% (active)
11 | Cc1ccccc1COc1cccc(/C=C2\C(=O)NN(c3ccccc3)C2=O)c1 | 7%
12 | O=C(c1ccc([N+](=O)[O-])cc1)N1CCN(c2cccc(Cl)c2)CC1 | 13.1%
13 | O=C(Cc1nc(-c2ccccn2)n[nH]1)NC1CCCCCC1 | 98% (active)
14 | Cc1nc(NC(=O)Cc2csc(NC(=O)c3ncccn3)n2)sc1C | 98% (active)
15 | Cn1cc(C2=CCN(S(=O)(=O)c3cccc(Cl)c3)CC2)c2cccnc21 | 0.52%
16 | CCCC(=O)NC(Nc1ccccc1OC)C(Cl)(Cl)Cl (stereo unspecified) | -3%
17 | CCOC(=O)C1CCN(C(=O)CCN2C(=O)c3ccccc3S2(=O)=O)CC1 | -1.8%
18 | Cc1n[nH]c(C)c1S(=O)(=O)N1CCC(C(=O)Nc2ccc(Br)cc2)CC1 | -8%
19 | CCCn1ncc(N2CCC(C(=O)NCCCN3CCOCC3)CC2)cc1=O | -2.54%
20 | COc1cccc(CC(=O)N2CCCC2c2cccc(F)c2)c1 (stereo unspecified) | 15%
21 | N#Cc1c(N=Cc2ccc(Br)cc2)sc2c1CCC2 | 23%

Row | SMILES | inhibition
22 | O=C(Nc1ccc(NC(=O)c2ccc([N+](=O)[O-])cc2Cl)cc1)c1ccco1 | -2.2%
23 | C(=C\c1ccccc1)/CN1CCN(CC2CCCCC2)CC1 | 3.7%
24 | c1ccc(CSc2nnc(-c3ccco3)c(-c3ccco3)n2)cc1 | 85% (active)
25 | O=C(CSc1nnc(NC(=O)c2ccc(Cl)c(Cl)c2)s1)NCc1ccco1 | -5.3%
26 | COc1ccc(-c2coc3c4c(ccc3c2=O)OCN(CC(C)C)C4)cc1 | -3.5%
27 | CC(=O)NC1CCN(c2ccccc2C(=O)N(C)C2CCCCC2)CC1 | 11.4%
28 | OC(COCC12CC3CC(CC(C3)C1)C2)CN1CCc2ccccc2C1 (stereo unspecified) | 35.2%
29 | CCNC(=O)C1Cc2ccc(OC)cc2N2CCN(c3ccccc3OC)CC12 (stereo unspecified) | 47%
30 | COc1ccc(C2CC(c3cccs3)=NN2c2ccccc2)cc1 (stereo unspecified) | -183%
31 | CCOc1ccc(S(=O)(=O)N=C2C=C(Nc3ccc(C)cc3)C(=O)c3ccccc32)cc1 | 93% (active)
32 | Cc1nc2n(n1)C(c1ccc(Cl)cc1)C=C(c1ccc(Cl)cc1)N2 (stereo unspecified) | 31%
33 | Cc1cc(C)c(S(=O)(=O)N2CCCC2C(=O)NCCc2csc(C)n2)c(C)c1 (stereo unspecified) | -2.4%
34 | COc1cccc(CC(=O)Nc2cccn3c(C)nnc23)c1 | -2.3%
35 | Clc1cccc(N2CCN(Cc3cccnc3)CC2)c1 | 1%
36 | O=C(Cc1cccs1)Nc1nnc(C2CC(=O)N(c3ccc(Cl)cc3)C2)o1 (stereo unspecified) | 95.7% (active)
37 | Cc1ccc2c(c1)CCN1C(=O)CN(S(=O)(=O)c3cccc(Cl)c3C)CC21 (stereo unspecified) | 61.2% (active)
38 | COc1cc(OC)c(NC(=O)N2CC3CCCN3c3ccccc32)cc1Cl (stereo unspecified) | 38.8%
39 | COc1cccc(CC(=O)N2CCCC2c2cc(C)on2)c1 (stereo unspecified) | -5.74%
40 | CCCC(=O)N1CCC2(C1)C(=O)Nc1ccccc12 (stereo unspecified) | 0.5%
41 | COc1cccc(Nc2nc(-c3ccc(Cl)cc3)cs2)c1 | 82.2% (active)
42 | O=C(CSc1ncnc2c1[nH]c1ccccc12)N1CCc2ccccc2C1 | 0%

Row | SMILES | inhibition
43 | O=C(Nc1ccccc1O)c1ncn[nH]1 | 8.9%
44 | Brc1ccc(CSc2cccc3cccnc23)cc1 | 54% (active)
45 | COc1ccc(CCNC(=S)NC2Cc3ccccc3C2)cc1OC | 6.9%
46 | Cc1nc(-c2ccc(C(=O)Nc3ccc(C)c(F)c3)cc2)cs1 | -6%
47 | CCc1ccccc1NC(=O)c1cc2n(n1)CCCN(Cc1ccc(F)cc1)C2=O | -3.32%
48 | Cc1ccc(C(=O)Nc2cnc(N3CCCCC3)nc2)c(C)c1 | 9.7%
49 | CC(=O)c1cccc(-c2ccc(CN3C(CC(C)C)C(=O)N(Cc4cn(CC5CCCCC5)nn4)CCS3(=O)=O)cc2)c1 (stereo unspecified) | 22.9%
50 | COc1ccc(C(=O)Nc2ccccc2F)cc1OC | -1.2%
51 | COc1ccccc1C(=O)N1CCC(c2nc(C(=O)N3CCOCC3)c(C)o2)CC1 | -6.99%
52 | Cc1cc(C)c(NC(=O)CNC(C)(C)C)c(C)c1 | -2.1%
53 | N#Cc1ccc(C(=O)N2CCC(COc3ccc(C(=O)N4CCCC4)cc3)CC2)cc1 | 3.57%
54 | CCCCC(=O)N1CCc2cc(OC)c(OC)cc2C1COc1ccc(C(=O)OC)cc1 (stereo unspecified) | 18.4%
55 | O=C(NCc1ccccn1)C1CC(=O)N(CCc2c[nH]c3ccc(F)cc23)C1 (stereo unspecified) | 46.9%
56 | COCc1cc(C)nc2sc(C(=O)N(c3ccccc3)c3ccccc3)c(N)c12 | -19%
57 | COc1ncccc1CNC(=O)c1cccs1 | -2.2%
58 | Brc1ccc(Nc2nc(-c3ccc4c(c3)OCO4)cs2)nc1 | -1.1%
59 | O=C(Nc1ccccc1)Oc1cccc2cccnc12 | 93.6% (active)
60 | COc1ccccc1N1CCN(C(=O)c2cn3ccc(C)cc3n2)CC1 | 0.9%
61 | COc1ccc(NC(=O)C2CC(=O)N(C)C(=Nc3ccc(C)c(C)c3)S2)cc1 (stereo unspecified) | 22%
